Several values for one entry are separate records, joined by “and”; a condition that tells them apart may be missing. Equal entries are not always repeated. Screen size: about 5,500 compounds; about 2,000 (36%) were called active. About 18% were inconclusive and are not listed. Cut-off read from the data, not from the text of the source: active = normalized growth mostly below about 0.91 (no sharp cut-off); inconclusive = no clear call, values can overlap the other calls; inactive = mostly above about 0.92. This is one part of the list.
Test: chemical genetic growth profiling, strain panel (AID 1159580);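 note: tested at 20 µM; growth read once vehicle control cultures reached saturation at 30 °C; 1 = growth at the plate median or of vehicle wells; lower values mean less growth of the strain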
Details: S. cerevisiae deletion strains, growth OD

Measured: normalized growth

CCN(Cc1ccncc1)C(=O)C(CO)c1ccccc1 (stereo unspecified)
inactive: locus YAL013W, strain DEP1, active compounds read low 0.993 and 0.979 | locus YAL021C, strain ccr4, active compounds read low 1.04 | locus YAL026C, strain drs2, active compounds read low 1.03 | locus YAL030W, strain snc1, active compounds read low 1.02 | locus YAL040C, strain CLN3, active compounds read low 0.996 | locus YBL061C, strain skt5, active compounds read low 1.02 | locus YBR009C, strain hhf1, active compounds read low 1.03 | locus YBR021W, strain FUR4, active compounds read low 1.01 | locus YBR023C, strain chs3, active compounds read low 1.03 | locus YBR171W, strain sec66, active compounds read low 1.04 | locus YBR229C, strain ROT2, active compounds read low 0.996 | locus YBR231C, strain swc5, active compounds read low 1.03 | locus YBR279W, strain paf1, active compounds read low 1.01 | locus YCL011C, strain gbp2, active compounds read low 1.02 | locus YCL016C, strain dcc1, active compounds read low 1.03 | locus YCL029C, strain bik1, active compounds read low 0.973 | locus YCL061C, strain MRC1 (second series), active compounds read low 1.01 | locus YCL061C, strain MRC1, active compounds read low 1.03 | locus YCL069W, strain vba3, active compounds read low 1.03 | locus YCR088W, strain abp1, active compounds read low 1.02 | locus YDL005C, strain med2, active compounds read low 1.04 | locus YDL035C, strain GPR1, active compounds read low 1 | locus YDL040C, strain nat1, active compounds read low 1.02 | locus YDL074C, strain BRE1, active compounds read low 0.989 | locus YDL101C, strain DUN1, active compounds read low 0.987 | locus YDL134C, strain PPH21, active compounds read low 0.999 | locus YDL185W, strain tfp1, active compounds read low 0.964 | locus YDL192W, strain arf1, active compounds read low 0.976 | locus YDR001C, strain nth1, active compounds read low 1.02 | locus YDR069C, strain doa4, active compounds read low 1.04 | locus YDR101C, strain arx1, active compounds read low 0.985 | locus YDR137W, strain rgp1, active compounds read low 1.07 | locus YDR150W, strain NUM1, active compounds read low 0.994 | locus YDR159W, strain sac3, active compounds read low 1.03 | locus YDR162C, strain NBP2, active compounds read low 0.985 | locus YDR195W, strain ref2 1.02 | locus YDR297W, strain sur2, active compounds read low 1.02 | locus YDR318W, strain mcm21, active compounds read low 0.989 | locus YDR334W, strain swr1, active compounds read low 1.03 | locus YDR335W, strain msn5, active compounds read low 1.04 | locus YDR363W, strain ESC2, active compounds read low 0.991 | locus YDR388W, active compounds read low 0.993 | locus YDR392W, strain spt3, active compounds read low 0.987 | locus YDR502C, strain sam2, active compounds read low 1.01 | locus YEL003W, strain gim4, active compounds read low 1.01 | locus YEL037C, strain rad23, active compounds read low 1.02 | locus YEL061C, strain CIN8 (second series), active compounds read low 1.03 | locus YEL061C, strain CIN8, active compounds read low 0.995 | locus YER002W, strain NOP16, active compounds read low 0.994 | locus YER015W, strain faa2, active compounds read low 1.01 | locus YER016W, strain bim1, active compounds read low 1.03 | locus YER110C, active compounds read low 0.988 | locus YER111C, strain swi4, active compounds read low 1.03 | locus YER155C, strain BEM2 (second series), active compounds read low 1.03 | locus YER155C, strain BEM2, active compounds read low 0.994 | locus YER167W, strain BCK2, active compounds read low 0.989 | locus YFR010W, strain ubp6, active compounds read low 1.02 | locus YGL078C, strain dbp3, active compounds read low 1 | locus YGL086W, strain mad1, active compounds read low 1 | locus YGL167C, strain pmr1, active compounds read low 1.02 | locus YGL173C, strain kem1, active compounds read low 1.04 | locus YGL227W, strain vid30, active compounds read low 1.04 | locus YGL240W, strain doc1, active compounds read low 1.03 | locus YGL248W, strain PDE1, active compounds read low 1 | locus YGL253W, strain hxk2, active compounds read low 1.02 | locus YGR078C, strain PAC10, active compounds read low 0.989 | locus YGR135W, strain pre9, active compounds read low 0.994 | locus YGR229C, strain SMI1, active compounds read low 0.997 | locus YGR252W, strain gcn5, active compounds read low 1.11 | locus YHR013C, strain ard1, active compounds read low 1.05 | locus YHR027C, strain rpn1, active compounds read low 1.05 | locus YHR030C, strain SLT2, active compounds read low 0.981 and 1 | locus YHR079C, strain IRE1 (second series), active compounds read low 0.984 | locus YHR079C, strain IRE1, active compounds read low 0.989 | locus YHR094C, strain hxt1, active compounds read low 0.977 | locus YHR129C, strain ARP1, active compounds read low 0.993 | locus YHR142W, strain chs7, active compounds read low 1.02 | locus YHR200W, strain rpn10, active compounds read low 0.992 | locus YIL066C, strain RNR3, active compounds read low 0.997 | locus YIL073C, strain SPO22, active compounds read low 0.926 | locus YIL125W, strain kgd1, active compounds read low 0.984 | locus YIR030C, strain dcg1, active compounds read low 1 | locus YJL092W, strain hpr5, active compounds read low 1.02 | locus YJL095W, strain BCK1 (second series), active compounds read low 1.01 | locus YJL095W, strain BCK1, active compounds read low 0.972 and 1.01 | locus YJL115W, strain asf1, active compounds read low 1.04 | locus YJL129C, strain trk1, active compounds read low 1.04 | locus YJL134W, strain LCB3, active compounds read low 0.995 | locus YJL154C, strain vps35, active compounds read low 1.02 | locus YJL164C, strain tpk1, active compounds read low 1.02 | locus YJL166W, strain qcr8, active compounds read low 1.02 | locus YJL168C, strain set2, active compounds read low 0.983 | locus YJL187C, strain SWE1 (second series), active compounds read low 0.979 | locus YJL187C, strain SWE1, active compounds read low 1.02 | locus YJR043C, strain POL32, active compounds read low 0.988 | locus YJR066W, strain TOR1, active compounds read low 0.95
